# Results from PubChem BioAssay AID1159580 (chemical genetic matrix, 2015).
# The whole screen tested about 5,500 compounds, of which about 2,000 (36%) were called active. Roughly 18% stayed inconclusive and do not appear here. The list shows a part of the results. Unmarked numbers belong to inactive results. Cut-off read from the data, not from the text of the source: active = normalized growth mostly below about 0.91 (no sharp cut-off); inconclusive = no clear call, values can overlap the other calls; inactive = mostly above about 0.92.
# Test: chemical genetic growth profiling, strain panel (AID 1159580);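 note: tested at 20 µM; growth read once vehicle control cultures reached saturation at 30 °C; 1 = growth at the plate median or of vehicle wells; lower values mean less growth of the strain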
# Conditions: growth OD
compound,measurement,setting,value
O=C(O[C@@H]1Cc2c(O)cc(O)cc2O[C@@H]1c1ccc(O)c(O)c1)c1cc(O)c(O)c(O)c1,normalized growth,"S. cerevisiae deletion strains, locus YJR043C, strain POL32, active compounds read low",0.792 (active)
same,normalized growth,"S. cerevisiae deletion strains, locus YJR066W, strain TOR1, active compounds read low",0.93
same,normalized growth,"S. cerevisiae deletion strains, locus YKL009W, strain mrt4, active compounds read low",1.02
same,normalized growth,"S. cerevisiae deletion strains, locus YKL068W, active compounds read low",1.01
same,normalized growth,"S. cerevisiae deletion strains, locus YKL085W, strain MDH1 (second series), active compounds read low",0.997
same,normalized growth,"S. cerevisiae deletion strains, locus YKL085W, strain MDH1, active compounds read low",0.997
same,normalized growth,"S. cerevisiae deletion strains, locus YKL160W, strain elf1, active compounds read low",0.97
same,normalized growth,"S. cerevisiae deletion strains, locus YKR001C, strain vps1, active compounds read low",1.04
same,normalized growth,"S. cerevisiae deletion strains, locus YKR026C, strain gcn3, active compounds read low",1.03
same,normalized growth,"S. cerevisiae deletion strains, locus YKR091W, strain srl3, active compounds read low",1.02
same,normalized growth,"S. cerevisiae deletion strains, locus YLL001W, strain dnm1, active compounds read low",0.982
same,normalized growth,"S. cerevisiae deletion strains, locus YLL026W, active compounds read low",1.03
same,normalized growth,"S. cerevisiae deletion strains, locus YLL041C, strain sdh2, active compounds read low",1.02
same,normalized growth,"S. cerevisiae deletion strains, locus YLR027C, strain aat2, active compounds read low",0.993
same,normalized growth,"S. cerevisiae deletion strains, locus YLR039C, strain RIC1, active compounds read low",0.715
same,normalized growth,"S. cerevisiae deletion strains, locus YLR058C, strain SHM2, active compounds read low",0.883 (active)
same,normalized growth,"S. cerevisiae deletion strains, locus YLR102C, strain apc9, active compounds read low",1.01
same,normalized growth,"S. cerevisiae deletion strains, locus YLR113W, strain HOG1, active compounds read low",1.01
same,normalized growth,"S. cerevisiae deletion strains, locus YLR221C, strain rsa3, active compounds read low",1.01
same,normalized growth,"S. cerevisiae deletion strains, locus YLR258W, strain gsy2, active compounds read low",0.952
same,normalized growth,"S. cerevisiae deletion strains, locus YLR262C, strain YPT6 (second series), active compounds read low",0.909
same,normalized growth,"S. cerevisiae deletion strains, locus YLR268W, strain sec22, active compounds read low",0.94
same,normalized growth,"S. cerevisiae deletion strains, locus YLR320W, strain mms22, active compounds read low",1.02
same,normalized growth,"S. cerevisiae deletion strains, locus YLR342W, strain FKS1 (second series), active compounds read low",0.628 (active)
same,normalized growth,"S. cerevisiae deletion strains, locus YLR342W, strain FKS1, active compounds read low",0.831 (active)
same,normalized growth,"S. cerevisiae deletion strains, locus YLR357W, strain rsc2, active compounds read low",0.865
same,normalized growth,"S. cerevisiae deletion strains, locus YLR370C, strain arc18, active compounds read low",0.935
same,normalized growth,"S. cerevisiae deletion strains, locus YLR371W, strain rom2, active compounds read low",0.916
same,normalized growth,"S. cerevisiae deletion strains, locus YLR384C, strain iki3, active compounds read low",1.03
same,normalized growth,"S. cerevisiae deletion strains, locus YLR418C, strain cdc73, active compounds read low",0.963
same,normalized growth,"S. cerevisiae deletion strains, locus YML016C, strain PPZ1, active compounds read low",0.841 (active)
same,normalized growth,"S. cerevisiae deletion strains, locus YML032C, strain rad52, active compounds read low",1.02
same,normalized growth,"S. cerevisiae deletion strains, locus YML120C, strain ndi1, active compounds read low",1
same,normalized growth,"S. cerevisiae deletion strains, locus YML124C, strain tub3, active compounds read low",1.03
same,normalized growth,"S. cerevisiae deletion strains, locus YMR058W, strain fet3, active compounds read low",0.564 (active)
same,normalized growth,"S. cerevisiae deletion strains, locus YMR078C, strain ctf18, active compounds read low",1.02
same,normalized growth,"S. cerevisiae deletion strains, locus YMR125W, strain sto1, active compounds read low",1.12 [resistant] (active)
same,normalized growth,"S. cerevisiae deletion strains, locus YMR129W, active compounds read low",1.03
same,normalized growth,"S. cerevisiae deletion strains, locus YMR205C, strain PFK2, active compounds read low",1.03
same,normalized growth,"S. cerevisiae deletion strains, locus YMR223W, strain ubp8, active compounds read low",0.985
same,normalized growth,"S. cerevisiae deletion strains, locus YMR231W, strain pep5, active compounds read low",0.972
same,normalized growth,"S. cerevisiae deletion strains, locus YMR263W, strain SAP30, active compounds read low",0.997
same,normalized growth,"S. cerevisiae deletion strains, locus YMR307W, strain GAS1, active compounds read low",0.606
same,normalized growth,"S. cerevisiae deletion strains, locus YNL067W, strain RPL9B, active compounds read low",0.961
same,normalized growth,"S. cerevisiae deletion strains, locus YNL071W, strain lat1, active compounds read low",1.02
same,normalized growth,"S. cerevisiae deletion strains, locus YNL183C, strain NPR1, active compounds read low",0.938
same,normalized growth,"S. cerevisiae deletion strains, locus YNL209W, strain ssb2, active compounds read low",0.597 (active)
same,normalized growth,"S. cerevisiae deletion strains, locus YNL233W, strain BNI4, active compounds read low",0.932
same,normalized growth,"S. cerevisiae deletion strains, locus YNL248C, strain rpa49, active compounds read low",0.973
same,normalized growth,"S. cerevisiae deletion strains, locus YNL250W, strain rad50, active compounds read low",1.04
same,normalized growth,"S. cerevisiae deletion strains, locus YNL271C, strain bni1, active compounds read low",1.02
same,normalized growth,"S. cerevisiae deletion strains, locus YNL298W, strain CLA4, active compounds read low",1.01
same,normalized growth,"S. cerevisiae deletion strains, locus YNL307C, strain MCK1, active compounds read low",1.01
same,normalized growth,"S. cerevisiae deletion strains, locus YNL322C, strain KRE1 (second series), active compounds read low",1.06
same,normalized growth,"S. cerevisiae deletion strains, locus YNR049C, strain mso1, active compounds read low",1.04
same,normalized growth,"S. cerevisiae deletion strains, locus YNR052C, strain pop2, active compounds read low",0.989
same,normalized growth,"S. cerevisiae deletion strains, locus YOL006C, strain TOP1, active compounds read low",0.507 (active)
same,normalized growth,"S. cerevisiae deletion strains, locus YOL012C, strain htz1",0.447
same,normalized growth,"S. cerevisiae deletion strains, locus YOL147C, strain pex11, active compounds read low",1.02
same,normalized growth,"S. cerevisiae deletion strains, locus YOR001W, strain rrp6, active compounds read low",1.01
same,normalized growth,"S. cerevisiae deletion strains, locus YOR061W, strain CKA2, active compounds read low",0.925
same,normalized growth,"S. cerevisiae deletion strains, locus YOR069W, strain VPS5, active compounds read low",0.97
same,normalized growth,"S. cerevisiae deletion strains, locus YOR070C, strain gyp1, active compounds read low",0.97
same,normalized growth,"S. cerevisiae deletion strains, locus YOR080W, strain dia2, active compounds read low",0.983
same,normalized growth,"S. cerevisiae deletion strains, locus YOR083W, strain WHI5, active compounds read low",0.961
same,normalized growth,"S. cerevisiae deletion strains, locus YOR106W, strain vam3, active compounds read low",0.622 (active)
same,normalized growth,"S. cerevisiae deletion strains, locus YOR136W, strain idh2, active compounds read low",1.01
same,normalized growth,"S. cerevisiae deletion strains, locus YOR144C, strain elg1, active compounds read low",1.02
same,normalized growth,"S. cerevisiae deletion strains, locus YOR184W, strain ser1, active compounds read low",0.969
same,normalized growth,"S. cerevisiae deletion strains, locus YOR231W, strain MKK1, active compounds read low",0.992
same,normalized growth,"S. cerevisiae deletion strains, locus YOR265W, strain rbl2, active compounds read low",0.988
same,normalized growth,"S. cerevisiae deletion strains, locus YOR270C, strain vph1, active compounds read low",0.923
same,normalized growth,"S. cerevisiae deletion strains, locus YOR290C, strain snf2, active compounds read low",0.97
same,normalized growth,"S. cerevisiae deletion strains, locus YOR316C, strain cot1, active compounds read low",1.03
same,normalized growth,"S. cerevisiae deletion strains, locus YPL051W, strain arl3, active compounds read low",0.776 (active)
same,normalized growth,"S. cerevisiae deletion strains, locus YPL055C, strain LGE1, active compounds read low",0.761
same,normalized growth,"S. cerevisiae deletion strains, locus YPL078C, strain atp4, active compounds read low",0.986
same,normalized growth,"S. cerevisiae deletion strains, locus YPL106C, strain sse1, active compounds read low",0.896
same,normalized growth,"S. cerevisiae deletion strains, locus YPL240C, strain hsp82, active compounds read low",1.01
same,normalized growth,"S. cerevisiae deletion strains, locus YPL241C, strain CIN2, active compounds read low",0.973
same,normalized growth,"S. cerevisiae deletion strains, locus YPL256C, strain CLN2, active compounds read low",1.01
same,normalized growth,"S. cerevisiae deletion strains, locus YPR119W, strain clb2, active compounds read low",1.04
same,normalized growth,"S. cerevisiae deletion strains, locus YPR141C, strain kar3, active compounds read low",1
same,normalized growth,"S. cerevisiae deletion strains, locus YPR163C, strain tif3, active compounds read low",1.03
same,normalized growth,"S. cerevisiae deletion strains, locus YPR167C, strain met16, active compounds read low",1.03
same,normalized growth,"S. cerevisiae deletion strains, strain wtn01, active compounds read low",0.963
same,normalized growth,"S. cerevisiae strains, strain wild type, active compounds read low",0.702 (active)
